Assay results from PubChem BioAssay.

assay: E. coli DRC41 culture turbidity changes, primary screen, E. coli filamentation inducer project, strain DRC41, OD650, 48 h (AID 1152);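 also: E. coli MC1000 strain DRC41 lacking acrAB efflux pump and sulA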; conditions: E. coli DRC41 (acrAB sulA), higher = more signal, called active from +8 up or from −8 down

z-score, inactive:
CCC(CC)C(O)C1C=CC2C(=O)NC(=O)C2N1Nc1ccc(Cl)cc1Cl (stereo unspecified) -1.69
C=C(CCCC)/C(=C/C[C@@H](OC(=O)c1ccncc1)c1ccc(OCCO)cc1)c1cc(C(=O)OC)ccc1OC 0.4
CO[C@H]1O[C@H](CO)[C@@H](OC(=O)Nc2cccc(F)c2)[C@H](OC(=O)Nc2ccccc2)[C@@H]1OC(=O)Nc1ccccc1 -1.17
C=C(COC)C(=O)CC[C@@H](OC(C)=O)c1ccc(CO)o1 0.0488
COC(=O)[C@H](Cc1ccccc1)N1CC2=C[C@@H](C3CC3)n3c(=O)n(C)c(=O)n3[C@H]2[C@@H]1[C@@H](O)Cc1ccccc1 -1.32
C=C[C@H](CO[Si](CC)(CC)CC)N(Cc1ccc(OC(C)=O)c(OC)c1)S(=O)(=O)c1ccc(Br)cc1 0.719
C=CCOC(=O)[C@H]1[C@@H]2C(=O)O[C@@H](c3ccccc3)[C@@H](c3ccccc3)N2[C@@H](c2ccc(OCCOC(=O)[C@H]3C[C@H]4C(=O)N[C@@H](CCCCNC(C)=O)C(=O)N4[C@H]3c3ccc(O)cc3)cc2)[C@]12C(=O)Nc1ccc(I)cc12 -1.8
CC(C)C(O)C1C=CC2C(=O)NC(=O)C2N1Nc1ccc(Cl)cc1Cl (stereo unspecified) -1.3
COc1ccc([Si](C)(C)[C@H]2[C@H](CCO)O[C@@]3(C(=O)N(Cc4ccc(N(C=O)c5ccccc5)cc4)c4ccccc43)[C@@H]2C)cc1 -0.208
CC(C)C(O)C1C=CC2C(=O)N(c3ccccc3)C(=O)C2N1Nc1ccc([N+](=O)[O-])cc1 (stereo unspecified) -0.467
CC(C)C[C@@H]1NC(=O)[C@H](C(C)C)NC(=O)[C@@]23C(=O)N[C@@H](Cc4ccccc4)C2[C@H](C)[C@@]2(C)O[C@H]2C3/C=C/CC/C=C/CNC1=O (stereo partly specified) -0.62
CC1(C)[C@@H]2CC(C(O)C3C=CC4C(=O)N(c5ccccc5)C(=O)C4N3Nc3ccc([N+](=O)[O-])cc3)=C[C@H]1C2 (stereo partly specified) -1.03
COc1ccccc1CN1C(=O)c2ccccc2[C@@]2(Cc3ccccc3N(CC(C)C)C2=O)[C@@H]1c1ccc(CO)cc1 -0.12
CC1CC/C=C\[C@H]2OC34C=CCN(C(C)(C)C)C(=O)[C@H]3N(C(C)CO)C(=O)[C@@H]4C2C(=O)O1 (stereo partly specified) -0.265
O=C(NCCO)C1=C[C@H](Oc2ccccc2I)[C@@H](O)[C@H](N(Cc2ccco2)C(=O)Cc2ccccc2)C1 -0.673
CN(C)CCCC[C@@H]1NC(=O)[C@H]2C[C@@H](C(=O)NCCCCCCN)[C@@H](c3ccc(O)cc3)N2C1=O 0.51
COC(=O)C(CC#Cc1ccc2c(c1)[C@]1(C(=O)N2)[C@H](c2ccc(OCCO)cc2)N2[C@H](c3ccccc3)[C@H](c3ccccc3)OC(=O)[C@H]2[C@@H]1C(=O)N1CCc2cc(OC)c(OC)cc2C1)C(=O)OC -0.339
[N-]=[N+]=Nc1ccccc1[C@H]1OC(c2ccc(OCCCO)cc2)=N[C@@]1(CCS(=O)(=O)c1ccccc1)C(N)=O 0.613
COC(=O)[C@@]1(Cc2ccc(F)cc2)[C@H]2c3cc(C(=O)N(C)C)n(Cc4ccccc4)c3C[C@H]2CN1C(=O)c1ccccc1 -1.39
COc1cc(COC(C)=O)ccc1OC(C)=O 3.19
CN1C(=O)C2C=CC(C(O)C#Cc3ccccc3)N(N3CCCCC3)C2C1=O (stereo unspecified) -0.381
NC(=O)NCC#Cc1ccc2c(c1)[C@]1(C(=O)N2)[C@H](C(N)=O)[C@H]2C(=O)O[C@H](c3ccccc3)[C@H](c3ccccc3)N2[C@@H]1c1ccc(O)cc1 0.0502
CO[C@H]1O[C@H](CO)[C@@H](OC(=O)Nc2ccc(Oc3ccccc3)cc2)[C@H](OC(=O)Nc2ccc3c(c2)OCO3)[C@H]1OC(=O)Nc1ccc2c(c1)OCO2 0.97
CC(C)NC(=O)[C@@H]1c2ccccc2C(=O)N(C2Cc3ccccc3C2)[C@H]1c1ccc(CO)cc1 0.814
CCCc1cc2c(n1Cc1cc(F)cc(F)c1)C(C)C1CN(C(=O)c3ccccc3)C(C)(C(=O)OC)C21 (stereo unspecified) -1.55
[N-]=[N+]=Nc1ccccc1[C@@H]1OC(c2ccc(OCCCO)cc2)=N[C@]1(CCS(=O)(=O)c1ccccc1)C(N)=O 0.307
